Measured values published in the supplement of paper PMC10849652.
About 7,900 targets were measured; listed, in parts, are those with a hit and a random draw of the rest. About 0.6% of all pairs of compound and target were hits.

Compound: C1=CC2=C(C=CC(=C2)/C=C\3/C(=O)NC(=NCC4=CC=CS4)S3)N=C1
Assay: log2 fold change, soluble protein after heating vs DMSO (PISA); higher = thermal stabilisation; K562 cells, 10 uM, 30 min; active = over 0.2 and 3.5 SD of the protein, either way, in both replicates (recomputed)
In short: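 Aliquots of K562 cells (2×10^6 cells/mL) treated with 10 μM compound for 30 min were heated for 3 min over 48°C-58°C. After pooling and extraction in PBS with 0.5% NP-40 at 4°C, soluble protein from a 21,000xg, 90 min spin was quantified by TMTpro 16plex LC-MS/MS with channel sums equalised. Thermal stability is expressed against control samples, from duplicates, as a log2 fold change.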

Sequence of UniProt P13473 (P13473 whole entry, looked up): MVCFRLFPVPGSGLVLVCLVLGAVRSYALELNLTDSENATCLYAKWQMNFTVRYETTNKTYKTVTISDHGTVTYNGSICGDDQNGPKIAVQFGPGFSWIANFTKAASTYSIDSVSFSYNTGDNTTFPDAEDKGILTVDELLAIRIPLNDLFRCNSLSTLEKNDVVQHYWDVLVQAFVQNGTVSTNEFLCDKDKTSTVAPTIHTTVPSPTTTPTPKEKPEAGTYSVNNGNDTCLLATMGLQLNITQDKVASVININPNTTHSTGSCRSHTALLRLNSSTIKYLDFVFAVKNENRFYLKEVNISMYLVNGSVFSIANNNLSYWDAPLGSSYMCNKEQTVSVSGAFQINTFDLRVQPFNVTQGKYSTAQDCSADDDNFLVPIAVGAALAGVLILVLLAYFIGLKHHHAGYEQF
Sequence of UniProt Q96P70 (Q96P70 whole entry, looked up): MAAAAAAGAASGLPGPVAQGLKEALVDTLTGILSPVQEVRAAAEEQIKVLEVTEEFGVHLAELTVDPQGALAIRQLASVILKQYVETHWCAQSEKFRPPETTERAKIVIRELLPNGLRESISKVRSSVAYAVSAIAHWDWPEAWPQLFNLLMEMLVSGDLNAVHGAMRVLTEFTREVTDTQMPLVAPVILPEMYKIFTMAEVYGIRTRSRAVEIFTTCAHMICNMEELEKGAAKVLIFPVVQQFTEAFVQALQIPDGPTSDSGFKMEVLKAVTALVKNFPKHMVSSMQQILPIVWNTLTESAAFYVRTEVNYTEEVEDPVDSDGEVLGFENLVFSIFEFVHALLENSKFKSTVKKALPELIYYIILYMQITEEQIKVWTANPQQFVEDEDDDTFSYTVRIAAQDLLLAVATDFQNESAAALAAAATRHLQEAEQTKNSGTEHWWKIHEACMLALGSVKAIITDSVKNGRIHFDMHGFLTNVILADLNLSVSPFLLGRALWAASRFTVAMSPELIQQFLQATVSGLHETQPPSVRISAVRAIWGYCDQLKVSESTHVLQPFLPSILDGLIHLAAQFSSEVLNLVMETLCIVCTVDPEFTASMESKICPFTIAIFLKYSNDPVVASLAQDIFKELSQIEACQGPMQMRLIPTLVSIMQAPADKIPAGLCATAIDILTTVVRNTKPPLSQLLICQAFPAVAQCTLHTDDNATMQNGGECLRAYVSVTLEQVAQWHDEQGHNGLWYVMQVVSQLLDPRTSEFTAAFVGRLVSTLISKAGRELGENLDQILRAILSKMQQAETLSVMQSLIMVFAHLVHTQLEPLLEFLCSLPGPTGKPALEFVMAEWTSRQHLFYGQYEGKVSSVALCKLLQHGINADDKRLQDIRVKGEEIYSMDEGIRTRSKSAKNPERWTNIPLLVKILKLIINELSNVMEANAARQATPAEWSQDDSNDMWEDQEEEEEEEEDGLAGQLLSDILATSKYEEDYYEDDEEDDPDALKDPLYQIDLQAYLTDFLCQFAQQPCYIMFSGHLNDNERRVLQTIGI
Sequence of UniProt P27816 (P27816 whole entry, looked up): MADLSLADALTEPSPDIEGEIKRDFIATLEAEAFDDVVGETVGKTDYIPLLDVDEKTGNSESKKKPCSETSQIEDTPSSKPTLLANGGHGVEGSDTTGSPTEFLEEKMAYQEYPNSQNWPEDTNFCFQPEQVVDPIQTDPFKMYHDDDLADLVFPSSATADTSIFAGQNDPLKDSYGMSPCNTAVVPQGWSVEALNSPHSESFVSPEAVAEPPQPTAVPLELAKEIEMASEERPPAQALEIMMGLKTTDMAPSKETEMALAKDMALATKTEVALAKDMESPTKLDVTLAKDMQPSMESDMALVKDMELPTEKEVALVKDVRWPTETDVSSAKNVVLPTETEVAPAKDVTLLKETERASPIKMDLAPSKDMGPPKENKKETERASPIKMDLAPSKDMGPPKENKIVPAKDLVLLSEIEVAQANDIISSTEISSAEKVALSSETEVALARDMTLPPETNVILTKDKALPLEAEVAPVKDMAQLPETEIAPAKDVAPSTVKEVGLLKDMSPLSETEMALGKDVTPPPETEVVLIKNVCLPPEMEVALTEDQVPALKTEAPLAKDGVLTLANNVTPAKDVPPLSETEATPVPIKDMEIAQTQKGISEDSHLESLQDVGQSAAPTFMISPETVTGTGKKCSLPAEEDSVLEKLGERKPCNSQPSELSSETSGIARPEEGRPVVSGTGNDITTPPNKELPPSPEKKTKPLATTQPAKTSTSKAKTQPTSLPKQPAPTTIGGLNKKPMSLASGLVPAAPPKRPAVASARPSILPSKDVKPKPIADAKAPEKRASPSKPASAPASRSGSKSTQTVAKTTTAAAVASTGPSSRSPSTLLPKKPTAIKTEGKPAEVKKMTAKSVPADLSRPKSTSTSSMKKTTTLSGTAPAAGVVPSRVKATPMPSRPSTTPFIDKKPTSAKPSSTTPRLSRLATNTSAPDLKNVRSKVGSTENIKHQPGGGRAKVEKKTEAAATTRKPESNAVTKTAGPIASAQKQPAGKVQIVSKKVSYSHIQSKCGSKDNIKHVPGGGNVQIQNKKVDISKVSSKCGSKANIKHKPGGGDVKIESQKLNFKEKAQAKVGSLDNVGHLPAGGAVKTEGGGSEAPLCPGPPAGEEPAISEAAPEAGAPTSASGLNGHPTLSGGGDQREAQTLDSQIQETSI
Sequence of UniProt Q16644 (Q16644 whole entry, looked up): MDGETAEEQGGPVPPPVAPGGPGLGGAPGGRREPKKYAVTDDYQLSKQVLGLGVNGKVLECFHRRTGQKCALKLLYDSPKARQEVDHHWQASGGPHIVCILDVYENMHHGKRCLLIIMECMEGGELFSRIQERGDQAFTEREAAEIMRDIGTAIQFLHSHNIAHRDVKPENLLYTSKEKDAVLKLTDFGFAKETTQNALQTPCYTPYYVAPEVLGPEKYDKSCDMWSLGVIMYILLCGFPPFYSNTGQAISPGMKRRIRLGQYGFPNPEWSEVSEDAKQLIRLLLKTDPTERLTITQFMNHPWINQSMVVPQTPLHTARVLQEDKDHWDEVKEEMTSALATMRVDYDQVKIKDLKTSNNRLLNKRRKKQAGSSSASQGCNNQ
Sequence of UniProt Q02750 (Q02750 whole entry, looked up): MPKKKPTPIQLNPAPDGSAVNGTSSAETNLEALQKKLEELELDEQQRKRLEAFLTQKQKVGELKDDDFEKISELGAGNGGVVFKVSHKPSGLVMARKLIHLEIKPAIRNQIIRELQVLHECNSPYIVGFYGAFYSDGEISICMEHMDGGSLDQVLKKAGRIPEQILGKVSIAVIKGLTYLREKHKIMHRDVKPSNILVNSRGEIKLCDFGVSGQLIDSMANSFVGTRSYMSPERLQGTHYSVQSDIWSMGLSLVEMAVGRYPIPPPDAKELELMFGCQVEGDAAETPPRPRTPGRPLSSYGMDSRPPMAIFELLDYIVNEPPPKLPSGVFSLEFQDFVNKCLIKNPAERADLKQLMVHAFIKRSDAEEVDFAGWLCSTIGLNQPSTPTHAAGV
Sequence of UniProt Q9NYL2 (Q9NYL2 whole entry, looked up): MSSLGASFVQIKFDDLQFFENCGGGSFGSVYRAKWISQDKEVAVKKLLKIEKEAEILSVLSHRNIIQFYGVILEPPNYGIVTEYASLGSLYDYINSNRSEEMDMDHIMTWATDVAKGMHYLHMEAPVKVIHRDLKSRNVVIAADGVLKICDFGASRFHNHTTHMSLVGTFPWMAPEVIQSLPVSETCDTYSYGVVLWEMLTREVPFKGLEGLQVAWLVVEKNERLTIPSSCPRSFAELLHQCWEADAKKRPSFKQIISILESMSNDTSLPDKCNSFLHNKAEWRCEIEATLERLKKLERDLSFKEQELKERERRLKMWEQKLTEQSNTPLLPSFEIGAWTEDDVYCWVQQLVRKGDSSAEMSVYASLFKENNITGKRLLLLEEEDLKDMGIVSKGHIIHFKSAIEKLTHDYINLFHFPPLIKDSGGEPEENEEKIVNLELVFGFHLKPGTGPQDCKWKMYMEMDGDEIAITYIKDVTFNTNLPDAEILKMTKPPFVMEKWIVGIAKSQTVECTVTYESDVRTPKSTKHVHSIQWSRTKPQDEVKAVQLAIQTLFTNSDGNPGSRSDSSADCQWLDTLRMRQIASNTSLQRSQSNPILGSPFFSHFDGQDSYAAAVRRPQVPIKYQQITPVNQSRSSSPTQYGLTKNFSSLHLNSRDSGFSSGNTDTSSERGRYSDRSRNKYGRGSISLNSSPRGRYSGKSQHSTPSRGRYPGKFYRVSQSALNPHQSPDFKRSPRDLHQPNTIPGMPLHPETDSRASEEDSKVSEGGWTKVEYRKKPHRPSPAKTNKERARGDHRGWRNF
Sequence of UniProt Q9Y383 (Q9Y383 whole entry, looked up): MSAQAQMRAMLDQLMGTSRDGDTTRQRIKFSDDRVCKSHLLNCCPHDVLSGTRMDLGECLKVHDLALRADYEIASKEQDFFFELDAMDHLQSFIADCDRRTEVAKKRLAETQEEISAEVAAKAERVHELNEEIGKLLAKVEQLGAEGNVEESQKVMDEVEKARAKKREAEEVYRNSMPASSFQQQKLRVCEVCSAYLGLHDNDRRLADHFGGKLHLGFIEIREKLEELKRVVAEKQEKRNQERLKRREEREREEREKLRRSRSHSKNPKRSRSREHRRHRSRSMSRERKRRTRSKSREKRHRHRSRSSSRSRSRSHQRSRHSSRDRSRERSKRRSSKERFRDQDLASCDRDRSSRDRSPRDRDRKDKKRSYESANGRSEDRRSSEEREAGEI
Sequence of UniProt O95232 (O95232 whole entry, looked up): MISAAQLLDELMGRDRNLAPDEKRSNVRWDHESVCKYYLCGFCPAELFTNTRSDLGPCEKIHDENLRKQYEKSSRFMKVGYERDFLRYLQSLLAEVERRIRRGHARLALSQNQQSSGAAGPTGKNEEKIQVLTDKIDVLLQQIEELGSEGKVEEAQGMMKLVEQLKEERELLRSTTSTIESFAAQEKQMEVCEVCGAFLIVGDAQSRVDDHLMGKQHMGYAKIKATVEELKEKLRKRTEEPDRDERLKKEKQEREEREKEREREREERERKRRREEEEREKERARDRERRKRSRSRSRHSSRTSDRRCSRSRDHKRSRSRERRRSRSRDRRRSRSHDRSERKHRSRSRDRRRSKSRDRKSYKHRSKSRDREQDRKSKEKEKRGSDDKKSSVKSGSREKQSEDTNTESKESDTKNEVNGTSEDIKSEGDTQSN

log2 fold change, inactive:
MAPK9 (UniProt P45984) 0, MGST3 (UniProt O14880) 0.006, INTS7 (UniProt Q9NVH2) -0.175, LARP1 (UniProt Q6PKG0) -0.025, KDM5D isoform 3 (UniProt Q9BY66) 0.121, MAP2K1 (UniProt Q02750) 0.074, MAP3K20 (UniProt Q9NYL2) -0.009, LUC7L3 (UniProt O95232) -0.093, LBR (UniProt Q14739) 0.029, L2HGDH (UniProt Q9H9P8) 0.07, KDM3B (UniProt Q7LBC6) 0, LUC7L2 (UniProt Q9Y383) -0.218, MFN2 (UniProt O95140) 0.026, IPO9 (UniProt Q96P70) 0.023, LSR (UniProt Q86X29) -0.019, MAP4 (UniProt P27816) -0.039, LARP7 isoform 3 (UniProt Q4G0J3) 0.06, MFF (UniProt Q9GZY8) 0.107, METTL18 (UniProt O95568) 0.038, ILF3 isoform 7 (UniProt Q12906) -0.049, LAMP2 (UniProt P13473) 0.002, LRPPRC (UniProt P42704) 0.204, MAPKAPK3 (UniProt Q16644) 0.024
